Records with an inconclusive call do not appear. Activity calls are given as the source filed them. Unless noted, the call rests on the fitted dose curve; in most records, active means well fitted curve in the direction sought with a large enough effect in the repeat runs; inconclusive means weak or mixed curves; inactive means no such curve, though single readings can be large; an effect the other way counts as inactive or inconclusive.
What was measured:
[1] = qHTS assay to identify small molecule agonists of the estrogen receptor alpha (ER-alpha) signaling pathway in the presence of an antagonist - cell viability counter screen (AID 1259386);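 further: series mostly up to about 92 µM; cells exposed to compounds for 22 h at 37 °C before the viability read; nearly all actives have a fitted effect of over 30% in size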
How it was run: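 ICI-182,780 at 10.0nM final accompanies the compound titration (15 concentrations, 22hr, 37C) on VM7Luc4E2 cells. The CellTiter-Fluor fluorescence readout runs in the same wells as the luciferase assay.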

[2] = qHTS assay to identify small molecule antagonists of the progesterone receptor (PR) signaling pathway - cell viability counter screen (AID 1346798); further: nearly all actives have a fitted effect of over 50% in size; further: potency means the concentration at half of the fitted maximal effect
How it was run: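 Viability was determined by ATP-based luminescence (CellTiter-Glo) in PR-UAS-bla HEK293T cells cultured in 2% charcoal-stripped serum and incubated 16 hr with compounds under R5020 stimulation.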

[3] = qHTS assay to identify small molecule agonists of the progesterone receptor (PR) signaling pathway - cell viability counter screen (AID 1346799; calls by dose curve; further: nearly all actives have a fitted effect of over 45% in size)
How it was run: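 Viability was scored by ATP luminescence (CellTiter-Glo, 30 min, room temperature) in the same wells used for the reporter readout, after 16 hr compound exposure of PR-UAS-bla HEK293T cells.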

[4] = qHTS assay to identify small molecule antagonists of the TGF-beta/Smad signaling pathway - cell viability counter screen (AID 1346824); further: nearly all actives have a fitted effect of over 50% in size
How it was run: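 SBE-bla HEK 293T cells, incubated overnight, then compound plus 0.25 ng/mL TGF-beta1 (stock added) for 5 hr at 37 C. Viability was read in the same wells by CellTiter-Glo luminescence after 30 min at room temperature.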

[5] = qHTS assay to identify small molecule agonists of the TGF-beta/Smad signaling pathway (AID 1346859; active means well fitted activation curve with a large enough effect in the signal ratio in the repeat runs, not every such curve was filed as active; the % refers to the signal ratio; further: series mostly up to about 77 µM)
How it was run: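 Dual-wavelength fluorescence (460/530 nm emission) quantified beta-lactamase expression under the Smad binding element in HEK 293T cells following 5 hr compound treatment at 37 C.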

[6] = Human pregnane X receptor (PXR) small molecule agonists, qHTS cell viability counter screen (AID 1346977); further: nearly all actives have a fitted effect of over 50% in size; further: potency means the concentration at half of the fitted maximal effect
How it was run: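 HepG2 cells stably carrying the PXR-Luc reporter are cultured with 5% charcoal-stripped FBS and treated with compounds for 24hr. CellTiter-Fluor is added at 23hr and fluorescence is read after 1hr.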

[7] = Caspase-3/7 induction in HepG2 cells by small molecules, qHTS assay (AID 1346978); further: nearly all actives have a fitted effect of over 15% in size
How it was run: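 Wild-type HepG2 cells, 2,000/well, settled 5 hr at 37 C and 5% CO2, then compound-treated for 17 hr; caspase-3/7 activity read by luminescent Caspase-Glo 3/7 after 30 min at room temperature.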

[8] = Caspase-3/7 induction in CHO-K1 cells by small molecules, qHTS cell viability counter screen (AID 1346979); further: nearly all actives have a fitted effect of over 35% in size; further: potency means the concentration at half of the fitted maximal effect
How it was run: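 Seeding: 1,500 CHO-K1 cells/well. Rest: 5hr, 37C. Treatment: compounds in DMSO, 16hr. Read: CellTiter-Fluor, 1hr, fluorescence.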

[9] = Caspase-3/7 induction in CHO-K1 cells by small molecules, qHTS assay (AID 1346980); further: nearly all actives have a fitted effect of over 15% in size
How it was run: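 Wild-type CHO-K1 cells exposed to compounds for 17hr at 37 C, 5% CO2. Caspase-3/7 activity then measured by Caspase-Glo 3/7 luminescence after 30min at room temperature.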

[10] = biological target: Nuclear receptor subfamily 1 group I member 2 (Homo sapiens) (UniProt O75469); assay: Human pregnane X receptor (PXR) small molecule agonists, qHTS assay (AID 1346982); further: nearly all actives have a fitted effect of over 35% in size; further: potency means the concentration at half of the fitted maximal effect
Chain of Nuclear receptor subfamily 1 group I member 2 (Homo sapiens) (O75469 whole entry, looked up): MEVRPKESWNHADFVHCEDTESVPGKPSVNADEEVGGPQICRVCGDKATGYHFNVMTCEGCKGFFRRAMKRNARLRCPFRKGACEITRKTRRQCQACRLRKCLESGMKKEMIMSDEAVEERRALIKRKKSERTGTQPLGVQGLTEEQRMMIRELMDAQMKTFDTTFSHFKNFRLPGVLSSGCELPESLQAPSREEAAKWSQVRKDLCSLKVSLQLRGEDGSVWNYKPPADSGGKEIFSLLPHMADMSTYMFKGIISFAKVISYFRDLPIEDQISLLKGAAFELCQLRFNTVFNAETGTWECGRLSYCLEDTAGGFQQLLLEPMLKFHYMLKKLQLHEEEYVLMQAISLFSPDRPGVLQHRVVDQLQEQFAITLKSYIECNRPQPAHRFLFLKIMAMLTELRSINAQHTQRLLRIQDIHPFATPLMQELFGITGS
How it was run: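 We seeded PXR-Luc HepG2 cells in assay medium containing 5% charcoal-stripped FBS, added compounds 5 hr later, incubated 24 hr, and read luminescence with ONE-Glo reagent.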

[11] = biological target: Cytochrome P450 2D6 (Homo sapiens) (UniProt P10635); assay: Cytochrome P450 Family 2 Subfamily D Member 6 (CYP2D6) small molecule antagonists: luciferase reporter qHTS assay (AID 1671196); further: nearly all actives have a fitted effect of over 50% in size; further: potency means the concentration at half of the fitted maximal effect
Chain of Cytochrome P450 2D6 (Homo sapiens) (P10635 whole entry, looked up): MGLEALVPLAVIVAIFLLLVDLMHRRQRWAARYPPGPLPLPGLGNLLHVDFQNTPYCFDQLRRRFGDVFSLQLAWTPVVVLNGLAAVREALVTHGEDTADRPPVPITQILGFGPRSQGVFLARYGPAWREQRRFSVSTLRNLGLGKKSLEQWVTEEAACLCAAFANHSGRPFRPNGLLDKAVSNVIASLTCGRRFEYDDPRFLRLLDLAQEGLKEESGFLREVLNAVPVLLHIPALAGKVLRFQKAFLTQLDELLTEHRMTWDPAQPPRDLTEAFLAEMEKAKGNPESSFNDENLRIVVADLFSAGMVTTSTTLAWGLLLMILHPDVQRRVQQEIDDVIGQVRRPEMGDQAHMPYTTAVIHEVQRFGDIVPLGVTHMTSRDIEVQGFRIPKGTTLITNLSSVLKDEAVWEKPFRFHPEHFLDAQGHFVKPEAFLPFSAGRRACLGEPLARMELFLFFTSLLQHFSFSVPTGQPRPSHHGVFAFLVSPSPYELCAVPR
How it was run: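 Luminescence (RLU), read 20 min after detection reagent, indicated CYP2D6 conversion of proluciferin to luciferin during a 1 h NADPH-dependent reaction at room temperature.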

[12] = biological target: Progesterone receptor (Homo sapiens) (UniProt P06401); assay: qHTS assay to identify small molecule antagonists of the progesterone receptor (PR) signaling pathway (AID 1346795; active means well fitted inhibition curve with a large enough effect in the signal ratio in the repeat runs, not every such curve was filed as active; the % refers to the signal ratio; further: potency means the concentration at half of the fitted maximal effect)
Chain of Progesterone receptor (Homo sapiens) (P06401 whole entry, looked up): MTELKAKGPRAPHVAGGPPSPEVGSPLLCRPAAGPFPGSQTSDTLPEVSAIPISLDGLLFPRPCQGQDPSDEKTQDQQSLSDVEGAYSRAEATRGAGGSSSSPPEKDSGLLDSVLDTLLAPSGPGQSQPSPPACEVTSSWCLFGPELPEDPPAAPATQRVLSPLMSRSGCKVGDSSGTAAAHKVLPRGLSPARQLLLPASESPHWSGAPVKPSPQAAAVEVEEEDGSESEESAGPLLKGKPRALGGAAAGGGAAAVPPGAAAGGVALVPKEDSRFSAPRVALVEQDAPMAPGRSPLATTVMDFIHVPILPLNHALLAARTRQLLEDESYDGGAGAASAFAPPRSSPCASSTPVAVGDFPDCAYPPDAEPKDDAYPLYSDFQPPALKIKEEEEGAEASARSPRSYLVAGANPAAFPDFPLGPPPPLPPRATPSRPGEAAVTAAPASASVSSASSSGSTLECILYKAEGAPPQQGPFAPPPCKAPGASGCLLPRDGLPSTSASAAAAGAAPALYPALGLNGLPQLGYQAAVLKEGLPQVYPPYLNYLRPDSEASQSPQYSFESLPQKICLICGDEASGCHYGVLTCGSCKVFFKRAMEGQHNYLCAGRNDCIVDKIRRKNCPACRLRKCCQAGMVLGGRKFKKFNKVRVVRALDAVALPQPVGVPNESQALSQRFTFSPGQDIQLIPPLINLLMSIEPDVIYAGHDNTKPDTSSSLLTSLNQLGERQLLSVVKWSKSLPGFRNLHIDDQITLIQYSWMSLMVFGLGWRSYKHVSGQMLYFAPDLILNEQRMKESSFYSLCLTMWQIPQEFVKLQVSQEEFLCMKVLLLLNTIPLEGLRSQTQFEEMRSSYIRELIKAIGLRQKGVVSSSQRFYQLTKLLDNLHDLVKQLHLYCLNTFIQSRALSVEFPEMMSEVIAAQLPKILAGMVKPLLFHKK
How it was run: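 After 6 hr plating at 37C in 2% stripped-serum medium, PR-UAS-bla HEK293T cells got compounds, then 1 nM R5020. Sixteen hours later, LiveBLAzer substrate was applied for 2 hr at room temperature and fluorescence was recorded.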

[13] = qHTS assay to identify small molecule agonists of the TGF-beta/Smad signaling pathway - cell viability counter screen (AID 1346829); further: top concentration of the series differs between compounds; nearly all actives have a fitted effect of over 45% in size
How it was run: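 Tox21 qHTS format: SBE-bla HEK 293T cells treated with DMSO-dissolved compounds for 5 hr; CellTiter-Glo luminescence after 30 min at room temperature.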

[14] = Caspase-3/7 induction in HepG2 cells by small molecules, qHTS cell viability counter screen (AID 1346981); further: nearly all actives have a fitted effect of over 30% in size; further: potency means the concentration at half of the fitted maximal effect
How it was run: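 Multiplexed with the caspase-3/7 assay: HepG2 cells, 16 hr compound treatment, CellTiter-Fluor viability detection by fluorescence.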

[15] = biological target: Thyrotropin-releasing hormone receptor (Homo sapiens) (UniProt P34981); assay: qHTS assay to identify small molecule agonists of the thyrotropin-releasing hormone receptor (TRHR) signaling pathway (AID 1346891; calls by dose curve;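 further: HEK293 cells expressing TRHR with calcium dye readout; series mostly up to about 58 µM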)
Chain of Thyrotropin-releasing hormone receptor (Homo sapiens) (P34981 whole entry, looked up): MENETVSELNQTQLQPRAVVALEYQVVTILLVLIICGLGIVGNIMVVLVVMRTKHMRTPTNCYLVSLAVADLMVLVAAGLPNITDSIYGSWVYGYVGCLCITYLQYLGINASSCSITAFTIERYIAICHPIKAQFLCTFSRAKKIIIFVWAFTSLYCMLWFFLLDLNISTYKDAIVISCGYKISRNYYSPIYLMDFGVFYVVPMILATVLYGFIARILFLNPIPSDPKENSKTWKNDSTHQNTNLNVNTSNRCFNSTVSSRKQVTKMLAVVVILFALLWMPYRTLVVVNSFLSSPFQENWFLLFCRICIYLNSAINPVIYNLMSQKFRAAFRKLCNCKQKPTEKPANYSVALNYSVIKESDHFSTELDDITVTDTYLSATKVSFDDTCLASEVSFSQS
How it was run: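 Kinetic fluorescence (3 min, 1 s intervals) reported intracellular calcium after compound transfer onto TRHR-Hek293 cells pre-loaded with dye for 2 h at 37 °C.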

[16] = biological target: Thyrotropin-releasing hormone receptor (Homo sapiens) (UniProt P34981); assay: qHTS assay to identify small molecule antagonists of the thyrotropin-releasing hormone receptor (TRHR) signaling pathway (AID 1346877; active means well fitted inhibition curve with a large enough effect in the repeat runs, not every such curve was filed as active; further: series mostly up to about 51 µM)
How it was run: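 Screening used HEK293 cells engineered with TRHR, with a brief 5 min room-temperature compound exposure preceding addition of TRH to 1 nM. The read-out was kinetic calcium-dye fluorescence, concentration-response from 15 doses in triplicate.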

[17] = biological target: Nuclear receptor subfamily 1 group I member 2 (Rattus norvegicus) (UniProt Q9R1A7); assay: Rat pregnane X receptor (rPXR) activation by small molecules, qHTS assay (AID 1346983); details: rPXR luciferase reporter cells, One-Glo luminescence, 24 h; max activation: stronger effect = higher value; further: nearly all actives have a fitted effect of over 20% in size; further: potency means the concentration at half of the fitted maximal effect
Chain of Nuclear receptor subfamily 1 group I member 2 (Rattus norvegicus) (Q9R1A7 whole entry, looked up): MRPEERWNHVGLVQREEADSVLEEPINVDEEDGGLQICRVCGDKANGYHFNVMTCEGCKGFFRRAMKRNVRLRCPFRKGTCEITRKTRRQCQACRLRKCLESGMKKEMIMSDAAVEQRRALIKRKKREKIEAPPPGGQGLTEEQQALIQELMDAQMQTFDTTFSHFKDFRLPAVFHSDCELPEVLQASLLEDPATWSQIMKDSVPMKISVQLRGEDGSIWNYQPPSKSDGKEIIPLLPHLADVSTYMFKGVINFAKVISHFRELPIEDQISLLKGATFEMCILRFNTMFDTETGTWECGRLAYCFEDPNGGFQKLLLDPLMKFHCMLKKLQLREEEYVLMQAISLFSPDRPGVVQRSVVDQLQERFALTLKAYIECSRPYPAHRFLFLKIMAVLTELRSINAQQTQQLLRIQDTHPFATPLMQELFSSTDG
How it was run: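 Cell-based rPXR activation assay: rPXR cells, 2,000 per well, rested 5hr at 37 C, then exposed to compounds in DMSO for 24 hr at 37 C. Luciferase activity read by One-Glo luminescence after 30 min at room temperature.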

[18] = biological target: Nuclear receptor subfamily 1 group I member 2 (Homo sapiens) (UniProt O75469); assay: CYP3A4 induction through human pregnane X receptor (PXR) by small molecules, qHTS assay (AID 1346984); further: nearly all actives have a fitted effect of over 40% in size
How it was run: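 qHTS, concentration-response format: HepG2 DPX-2 line, PXR/CYP3A4-luc. Exposure 24 h, 37C. Substrate Luciferin-IPA 3uM final, 3 h. Detection One-Glo, 30 min RT.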

[19] = biological target: Nuclear receptor subfamily 1 group I member 2 (Homo sapiens) (UniProt O75469); assay: Human pregnane X receptor (PXR) activation by small molecules, qHTS assay (AID 1346985); further: nearly all actives have a fitted effect of over 40% in size; further: potency means the concentration at half of the fitted maximal effect
How it was run: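 DPX-2 cells (HepG2 co-transfected with a PXR response element and a CYP3A4-promoter luciferase construct) were seeded at 2,000 per well, rested 5 hr at 37C, then exposed to DMSO-dissolved compounds for 24 hr. Activation was read as luciferase luminescence.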

[20] = biological target: Progesterone receptor (Homo sapiens) (UniProt P06401); assay: qHTS assay to identify small molecule agonists of the progesterone receptor (PR) signaling pathway (AID 1346784; calls by dose curve; further: nearly all actives have a fitted effect of over 30% in size)
How it was run: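 The screen uses PR-UAS-bla HEK 293T cells in charcoal-stripped serum (2%). Compounds are applied for 16 hr at 37C after a 6 hr pre-incubation, and reporter activity is detected with a FRET beta-lactamase substrate after 2 hr at room temperature.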
On the % scale 0 is the no-effect control and ±100 the full control effect.

CCC(C)(C)C1CCC(O)CC1 (stereo not drawn)
inactive: Potency [1] | Potency [2] | Potency [3] | outcome [4] | outcome [5] | Potency [6] | Potency [7] | Potency [8] | outcome [9] | Potency [10] | Potency [11]

CCC(=O)OC/C=C/c1ccccc1
inactive: Potency [1] | Potency [12] | Potency [2] | Potency [3] | outcome [4] | outcome [13] | outcome [5] | Potency [6] | Potency [7] | Potency [8] | outcome [9] | Potency [14] | Potency [10] | Potency [11]

CCCOC(=O)c1ccc(C(=O)OCCC)nc1
inactive: Potency [1] | Potency [2] | Potency [3] | outcome [4] | outcome [13] | Potency [15] | Potency [6] | Potency [7] | Potency [8] | outcome [9] | Potency [14] | Potency [10] | Potency [11]

C=CC(C)(C)CC(=O)OC
active: Potency [10] 68.8 µM | Potency [11] 63.5 µM
inactive: Potency [1] | Potency [2] | outcome [4] | outcome [5] | outcome [16] | Potency [7] | outcome [9]

O=S1OCCO1
inactive: Potency [1] | Potency [12] | Potency [2] | Potency [3] | outcome [4] | outcome [13] | outcome [16] | Potency [15] | Potency [6] | Potency [7] | Potency [8] | outcome [9] | Potency [10] | Potency [11]

COCCOC
inactive: Potency [1] | Potency [12] | Potency [2] | outcome [4] | outcome [13] | outcome [5] | outcome [16] | Potency [15] | Potency [7] | outcome [9]
active: Potency [8] 14.6 µM | Potency [14] 13 µM

CCCCC(=O)O[C@]1(C(=O)CO)[C@@H](C)C[C@H]2[C@@H]3CCC4=CC(=O)C=C[C@]4(C)[C@@]3(F)[C@@H](O)C[C@@]21C
inactive: Potency [1] | Potency [12] | Potency [3] | outcome [4] | outcome [13] | Potency [6] | Potency [7] | outcome [9]
active: Potency [10] 34.4 µM | Potency [11] 35.6 µM

N#C/C(=C1\SCC(c2ccccc2Cl)S1)n1ccnc1 (stereo not drawn)
inactive: Potency [1] | outcome [4] | outcome [13] | outcome [5] | outcome [16] | Potency [15] | Potency [6] | Potency [7] | Potency [8] | max activation [17] -0.365% | Potency [18]
active: Potency [12] 23.7 µM | Potency [19] 14.1 µM | Potency [11] 2.19 µM

CCCCC(=O)O[C@]1(C(=O)CO)CC[C@H]2[C@@H]3CCC4=CC(=O)CC[C@]4(C)[C@H]3[C@@H](O)C[C@@]21C
inactive: Potency [1] | Potency [12] | Potency [2] | Potency [3] | outcome [4] | outcome [13] | outcome [5] | Potency [15] | Potency [6] | Potency [8] | outcome [9] | Potency [14] | Potency [18] | Potency [19] | Potency [11]
active: Potency [10] 26.6 µM | Potency [17] 6.31 µM

CCCOCCOCCO
inactive: Potency [1] | Potency [12] | Potency [2] | Potency [3] | outcome [4] | outcome [13] | outcome [5] | Potency [6] | Potency [7] | Potency [8] | outcome [9] | Potency [10] | Potency [11]

CC(=O)[C@H]1CC[C@H]2[C@@H]3C=CC4=CC(=O)CC[C@@]4(C)[C@@H]3CC[C@]12C
inactive: Potency [1] | Potency [12] | Potency [3] | outcome [4] | outcome [13] | outcome [5] | outcome [16] | Potency [6] | Potency [14] | Potency [18] | Potency [19] | Potency [11]
active: Potency [10] 26.6 µM

COc1cc2ncnc(Nc3ccc(F)c(Cl)c3)c2cc1OCCCN1CCOCC1
inactive: Potency [1] | outcome [4] | outcome [13] | outcome [5] | outcome [16] | Potency [15] | Potency [10] | max activation [17] -4.52%
active: Potency [12] 21.1 µM | Potency [6] 23.7 µM | Potency [8] 29.8 µM | Potency [11] 13.8 µM

CCCCCCCCSCCO
inactive: Potency [1] | Potency [2] | Potency [3] | outcome [4] | outcome [13] | outcome [5] | outcome [16] | Potency [15] | Potency [6] | Potency [7] | Potency [8] | outcome [9] | Potency [10] | Potency [11]

CCOC(=N)CC(=O)OCC
active: Potency [2] 17.2 µM
inactive: Potency [1] | outcome [4] | outcome [13] | outcome [16] | Potency [15] | Potency [6] | Potency [7] | Potency [8] | outcome [9] | Potency [14]

CC1=CC(O)CC(C)(C)C1 (stereo not drawn)
inactive: Potency [1] | Potency [2] | Potency [3] | outcome [4] | outcome [13] | outcome [5] | Potency [6] | Potency [7] | Potency [8] | outcome [9] | Potency [14] | Potency [10] | Potency [11]

CCCC1C(CC)=CC(CC)=CN1c1ccccc1 (stereo not drawn)
active: Potency [12] 27.3 µM | Potency [11] 20 µM
inactive: outcome [4] | outcome [13] | outcome [5] | Potency [6] | Potency [7] | Potency [8] | outcome [9]

O=c1[nH]c2ccc(S(=O)CCN3CCC(Cc4ccc(F)cc4)CC3)cc2o1 (stereo not drawn)
inactive: Potency [20] | outcome [4] | outcome [13] | outcome [16] | Potency [15] | Potency [7] | outcome [9] | Potency [10]
active: Potency [8] 54.5 µM | Potency [11] 35.6 µM

O=C(CCC1CCN(Cc2ccccc2)CC1)c1ccc2c(c1)NCCCC2
inactive: Potency [20] | Potency [12] | Potency [2] | outcome [4] | outcome [13] | outcome [5] | outcome [16] | Potency [14]
active: Potency [11] 8.71 µM

— PubChem BioAssay (Tox21)
